Data: PubChem BioAssay
Activity calls are given as the source filed them. Unless noted, the rule behind the calls is not given here.

What was measured:
[1] = anti-His antibody binders, primary screen, artefact control for SMM control protein annotation, biochemical, small-molecule microarray, 635 nm fluorescence (AID 1128); conditions: anti-His Alexa647 antibody binding, higher = more signal;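 note: score merges feature fluorescence with signal-to-noise for each printed compound spot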
[2] = tested on: Human papillomavirus type 1a E7 protein (residues 1-88); test: HPV1a E7 small-molecule binders, primary screen, biochemical, small-molecule microarray, residues 1-88, 635 nm (AID 1129); conditions: small-molecule microarray binding, fluorescence 635 nm; higher = more signal
[3] = molecular target: Focal adhesion kinase 1 (Homo sapiens) (UniProt Q05397); test: small-molecule microarray binders of FAK, primary screen, biochemical, 635/667 nm fluorescence, BSA, DTT (AID 1130); conditions: PTK2 binding, 635 nm fluorescence, higher = more signal;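 note: composite of spot emission at 667 nm and signal to noise over triplicate slides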
[4] = tested on: Fibrinogen (Alexa647-labelled); test: fibrinogen binders on compound microarrays, profiling panel, artefact control for SMM control-protein annotation, biochemical, small-molecule microarray, 635/667 nm fluorescence (AID 1131); conditions: fibrinogen-A647 binding fluorescence, higher = more signal;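 note: z-score merges 667 nm fluorescence with per-spot signal-to-noise over triplicate slides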
[5] = molecular target: Follistatin (Homo sapiens) (UniProt P19883); test: follistatin binders on small-molecule microarrays, primary screen, biochemical, small-molecule microarray, 635/667 nm fluorescence (AID 1132); conditions: FST binding, 635 nm fluorescence, higher = more signal
[6] = molecular target: Fibroblast growth factor 2 (Homo sapiens) (UniProt P09038); test: FGF2 binders on small-molecule microarrays, primary screen, biochemical, small-molecule microarray, 635/667 nm fluorescence (AID 1133); conditions: small-molecule microarray binding, FGF2, fluorescence 635/667; higher = more signal
[7] = mitochondrial membrane potential change in A549 cells, profiling panel, cell-based, JC-1 fluorescence, basal, 24 h, 100 nL (AID 1138); conditions: higher = more signal;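 note: A549 lung adenocarcinoma cells under basal conditions with no added stimulus; test concentration not given here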
Lefty1 = Lefty1 binders on small-molecule microarrays, primary screen, biochemical, small-molecule microarray, 635/667 nm fluorescence (AID 1139); conditions: small-molecule microarray binding, fluorescence 635/667; higher = more signal
[8] = tested on: wheat germ agglutinin (Triticum aestivum), Alexa647-labelled; test: wheat germ agglutinin binders on compound microarrays, profiling panel, artefact control for SMM control-protein annotation, biochemical, small-molecule microarray, 635/667 nm fluorescence (AID 1140); conditions: WGA-A647 binding, 635 nm fluorescence, higher = more signal;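 note: score merges 667 nm feature emission with signal to noise over triplicate slides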
[9] = molecular target: Luciferin 4-monooxygenase (Photinus pyralis) (UniProt P08659); test: firefly luciferase enzyme inhibitors, primary screen, biochemical, luminescence, purified enzyme, 2006 set (AID 1141); conditions: SteadyGlo luminescence, 30 min, higher = more signal, called active from +8 up or from −8 down;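 note: cell-free assay with purified firefly luciferase at 100 ng per well in PBS; test concentration not given here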
[10] = tested on: Wnt5a (protein binding on small-molecule microarray); test: Wnt5a binders on small-molecule microarray, primary screen, biophysical, 635/667 nm fluorescence (AID 1142); conditions: 635 nm fluorescence, higher = more signal;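 note: fluorescence read at 667 nm with signal to noise per printed feature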
[11] = cell viability in Huh7 cells, primary screen, cytotoxicity control for HCV replication inhibitor project, CellTiter-Glo luminescence, basal, 48 h (AID 1143); conditions: Huh7 HCV replicon, higher = more signal, called active from +8 up or from −8 down;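 note: Huh7 hepatoma cells carrying a hepatitis C replication reporter with no stimulus; test concentration not given here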
[12] = P. aeruginosa biofilm formation inhibitors, primary screen, PAO1 strain, BacTiter-Glo luminescence, LB-PBS (AID 1144); conditions: 12 h, higher = more signal
[13] = CREB reporter modulators without forskolin, primary screen, cell-based, PC12, CRE-LacZ reporter, unstimulated (AID 1145); conditions: no forskolin, luminescence, 4.5 h, higher = more signal, called active from +8 up or from −8 down
[14] = CREB reporter modulators under forskolin, primary screen, cell-based, PC12, CRE-LacZ reporter, forskolin-stimulated (AID 1146); conditions: luminescence, 4.5 h, higher = more signal, called active from +8 up or from −8 down;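 note: PC12 cells with 6xCRE LacZ reporter stimulated by forskolin 10 µM; beta-galactosidase reporter signal reflecting CREB driven transcription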
[15] = molecular target: Streptavidin (Streptomyces avidinii) (UniProt P22629); test: streptavidin binders on small-molecule microarray, primary screen, artefact control for SMM compound annotation, biophysical, 635/667 nm fluorescence (AID 1147); conditions: streptavidin binding, higher = more signal;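 note: signal reflects streptavidin binding to arrayed compounds as a control protein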
[16] = small-molecule binders of probe aInhba, primary screen, biochemical, small-molecule microarray, 635/667 nm fluorescence (AID 1148); conditions: higher = more signal;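 note: score merges 667nm spot fluorescence with signal-to-noise for antibody binding to printed compounds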
Torsin-1A (Homo sapiens) [17] = molecular target: Torsin-1A (Homo sapiens) (UniProt O14656); test: torsin A binders from cell lysate, primary screen, small-molecule microarray, wild-type, 635/667 nm (AID 1149); conditions: COS7 hTOR1A-WT lysate, 635 nm fluorescence, higher = more signal
Torsin-1A (Homo sapiens) [18] = molecular target: Torsin-1A (Homo sapiens) (UniProt O14656); test: small-molecule binders of mutant TOR1A in lysate, primary screen, cell lysate, small-molecule microarray, COS7 lysate, 635/667 nm fluorescence (AID 1150); conditions: COS7 hTOR1A mutant lysate, 635 nm fluorescence, higher = more signal;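 note: score pools 667 nm emission and signal to noise measuring lysate protein binding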
[19] = tested on: Sonic hedgehog protein (Shh); test: small-molecule binders of Shh protein, primary screen, biochemical, small-molecule microarray, 635/667 nm fluorescence (AID 1151); conditions: small-molecule microarray binding, 635 nm fluorescence; higher = more signal;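 note: Shh protein binding to compounds spotted on small-molecule microarray slides; score combines spot fluorescence intensity with signal-to-noise across triplicate slides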

Sequence of Focal adhesion kinase 1 (Homo sapiens) (Q05397 whole entry, looked up): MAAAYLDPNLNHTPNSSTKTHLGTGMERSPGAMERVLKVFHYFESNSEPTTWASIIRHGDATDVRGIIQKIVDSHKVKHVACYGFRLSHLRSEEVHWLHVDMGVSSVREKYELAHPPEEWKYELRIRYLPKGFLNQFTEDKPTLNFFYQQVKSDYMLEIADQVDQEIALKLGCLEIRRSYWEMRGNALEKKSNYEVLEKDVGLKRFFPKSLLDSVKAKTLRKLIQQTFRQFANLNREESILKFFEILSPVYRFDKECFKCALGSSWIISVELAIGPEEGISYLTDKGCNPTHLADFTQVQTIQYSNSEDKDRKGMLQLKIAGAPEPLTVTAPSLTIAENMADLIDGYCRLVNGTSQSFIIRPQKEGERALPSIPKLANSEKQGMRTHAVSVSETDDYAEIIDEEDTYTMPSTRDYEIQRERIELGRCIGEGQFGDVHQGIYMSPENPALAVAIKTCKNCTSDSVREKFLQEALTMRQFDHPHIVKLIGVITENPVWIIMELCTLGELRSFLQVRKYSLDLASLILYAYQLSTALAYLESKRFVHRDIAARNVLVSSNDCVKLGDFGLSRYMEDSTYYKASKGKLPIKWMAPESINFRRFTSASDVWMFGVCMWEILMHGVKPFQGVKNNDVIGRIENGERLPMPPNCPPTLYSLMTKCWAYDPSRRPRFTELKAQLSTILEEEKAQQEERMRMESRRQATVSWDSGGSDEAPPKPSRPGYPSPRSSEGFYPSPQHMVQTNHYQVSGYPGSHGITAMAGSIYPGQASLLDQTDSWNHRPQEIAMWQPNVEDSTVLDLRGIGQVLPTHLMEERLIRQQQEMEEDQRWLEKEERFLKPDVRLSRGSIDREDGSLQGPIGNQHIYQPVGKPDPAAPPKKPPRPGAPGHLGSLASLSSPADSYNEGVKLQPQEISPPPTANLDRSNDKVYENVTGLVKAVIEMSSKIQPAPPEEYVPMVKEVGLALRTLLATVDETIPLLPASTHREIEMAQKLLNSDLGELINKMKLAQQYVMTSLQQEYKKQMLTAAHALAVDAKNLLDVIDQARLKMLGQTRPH
Sequence of Fibroblast growth factor 2 (Homo sapiens) (P09038 whole entry, looked up): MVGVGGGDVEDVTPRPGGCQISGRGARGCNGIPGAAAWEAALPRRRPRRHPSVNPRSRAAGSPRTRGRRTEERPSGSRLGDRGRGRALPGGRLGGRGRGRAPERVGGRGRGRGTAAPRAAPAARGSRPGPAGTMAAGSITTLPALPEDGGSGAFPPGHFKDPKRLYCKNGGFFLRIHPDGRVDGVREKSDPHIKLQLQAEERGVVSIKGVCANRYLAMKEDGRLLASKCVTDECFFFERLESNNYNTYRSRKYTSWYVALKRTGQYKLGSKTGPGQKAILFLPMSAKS
Sequence of Luciferin 4-monooxygenase (Photinus pyralis) (P08659 whole entry, looked up): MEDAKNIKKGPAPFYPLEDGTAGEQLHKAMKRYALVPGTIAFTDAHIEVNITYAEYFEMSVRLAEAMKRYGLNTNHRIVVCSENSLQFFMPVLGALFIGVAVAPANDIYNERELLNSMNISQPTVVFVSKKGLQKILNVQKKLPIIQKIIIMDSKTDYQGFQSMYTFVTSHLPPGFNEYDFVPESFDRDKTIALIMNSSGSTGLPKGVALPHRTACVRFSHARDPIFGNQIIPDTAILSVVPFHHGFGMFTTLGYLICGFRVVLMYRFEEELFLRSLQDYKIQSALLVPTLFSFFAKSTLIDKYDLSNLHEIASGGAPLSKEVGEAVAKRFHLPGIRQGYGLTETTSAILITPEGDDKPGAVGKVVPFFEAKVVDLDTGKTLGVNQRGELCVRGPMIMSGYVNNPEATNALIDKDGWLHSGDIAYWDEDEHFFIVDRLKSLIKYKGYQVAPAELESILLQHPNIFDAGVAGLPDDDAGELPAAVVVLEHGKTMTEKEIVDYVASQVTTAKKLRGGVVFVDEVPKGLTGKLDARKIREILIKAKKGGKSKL
Sequence of Follistatin (Homo sapiens) (P19883 whole entry, looked up): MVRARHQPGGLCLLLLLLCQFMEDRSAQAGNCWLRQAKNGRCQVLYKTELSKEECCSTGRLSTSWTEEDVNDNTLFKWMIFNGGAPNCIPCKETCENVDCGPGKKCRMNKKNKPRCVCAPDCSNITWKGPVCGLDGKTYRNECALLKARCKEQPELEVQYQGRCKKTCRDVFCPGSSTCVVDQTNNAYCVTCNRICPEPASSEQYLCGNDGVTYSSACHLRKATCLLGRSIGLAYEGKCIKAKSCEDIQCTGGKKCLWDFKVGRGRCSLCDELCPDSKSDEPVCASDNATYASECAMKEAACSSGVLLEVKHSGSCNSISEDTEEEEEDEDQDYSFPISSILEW
Sequence of Torsin-1A (Homo sapiens) (O14656 whole entry, looked up): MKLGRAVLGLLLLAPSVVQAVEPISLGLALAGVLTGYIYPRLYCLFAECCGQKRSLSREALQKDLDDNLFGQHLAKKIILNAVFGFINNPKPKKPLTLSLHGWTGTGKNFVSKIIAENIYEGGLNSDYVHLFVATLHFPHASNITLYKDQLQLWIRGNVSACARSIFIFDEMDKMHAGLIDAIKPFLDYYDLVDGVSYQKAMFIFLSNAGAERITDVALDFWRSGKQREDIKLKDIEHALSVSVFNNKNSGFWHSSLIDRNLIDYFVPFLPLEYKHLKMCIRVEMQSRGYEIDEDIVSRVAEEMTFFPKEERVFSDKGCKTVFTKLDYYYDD
Sequence of Streptavidin (Streptomyces avidinii) (P22629 whole entry, looked up): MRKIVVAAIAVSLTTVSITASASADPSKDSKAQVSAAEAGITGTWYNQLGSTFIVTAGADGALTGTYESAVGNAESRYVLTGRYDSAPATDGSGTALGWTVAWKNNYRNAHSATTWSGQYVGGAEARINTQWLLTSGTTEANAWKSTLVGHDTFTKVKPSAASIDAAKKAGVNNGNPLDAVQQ

SMILES | composite z-score [1] | composite z-score [2] | composite z-score [3] | composite z-score [4] | composite z-score [5] | composite z-score [6] | z-score [7] | composite z-score (Lefty1) | composite z-score [8] | z-score [9] | composite z-score [10] | z-score [11] | z-score [12] | z-score [13] | z-score [14] | composite z-score [15] | composite z-score [16] | composite z-score (Torsin-1A (Homo sapiens) [17]) | composite z-score (Torsin-1A (Homo sapiens) [18]) | composite z-score [19]
O=C1c2ccccc2[C@](Cc2ccccc2I)(C(=O)NCC(F)(F)F)[C@H](c2ccc(CO)cc2)N1C1CCCCC1 | 1.64 | 1.21 | -0.003 | 0.964 | 0.846 | 0.18 | 2.17 | 0.289 | 0.856 | -1.61 (inactive) | 0.2 | -0.772 (inactive) | 1.01 (inactive) | 0.324 (inactive) | 2.63 (inactive) | 1.1 | 0.029 | 0.365 | 0.936 | 0.176
O=C(NCCCCCNC(=O)/C(Cc1ccccc1)=N/O)OCc1ccccc1 | 0.0971 | 0.0944 | 0.433 | 0.106 | 0.27 | 0.003 | 0.552 | 0.289 | -0.0398 | 0.209 (inactive) | -0.211 | -1.82 (inactive) | -1.37 (inactive) | 3.77 (inactive) | -1.44 (inactive) | 0.153 | -0.245 | 0.847 | -0.013 | -0.103
Cc1ccc(S[C@]2(C(=O)NCC(F)(F)F)CC(=O)N(Cc3ccccc3C(F)(F)F)[C@@H]2c2ccc(CO)cc2I)cc1 | -0.227 | -0.727 | -0.604 | -0.992 | -0.638 | -1.08 | 1.17 | -0.745 | -0.154 | 0.84 (inactive) | -0.0722 | -1.26 (inactive) | -0.235 (inactive) | -0.671 (inactive) | 0.622 (inactive) | -0.619 | -0.024 | -2.42 | -1.67 | -0.402
[N-]=[N+]=NCc1ccccc1C[C@@]1(C(=O)N2CCOCC2)N=C(c2ccc(OCCCO)cc2)O[C@@H]1c1ccccc1 | 3.12 | 1.18 | 0.406 | 0.884 | 0.734 | 0.399 | -0.667 | -0.379 | 0.529 | -0.469 (inactive) | 0.464 | -5.68 (inactive) | -0.244 (inactive) | 0.922 (inactive) | -0.951 (inactive) | 1.35 | 0.0589 | 1.19 | 1.31 | -0.796
Cc1ccc(S[C@]2(C(=O)NCCCN(C)C)CC(=O)N(C3CCCCC3)[C@@H]2c2ccc(CO)cc2)cc1 | -0.693 | -0.612 | 0.116 | -1.43 | -0.24 | -0.852 | 1.28 | -0.562 | 0.165 | 0.437 (inactive) | -0.178 | -1.19 (inactive) | -0.903 (inactive) | 0.0279 (inactive) | 1.46 (inactive) | -0.677 | -0.0375 | -1.74 | -1.11 | -0.728
CCOC(=O)C[C@H]1[C@H](OC(=O)c2ccccc2-c2ccccc2)[C@@H](NC(=O)c2ccc(-c3ccccc3)cc2)c2cc(OCCCO)ccc2N1C(=O)c1ccc2ccccc2n1 | 0.792 | 0.472 | -0.0377 | 0.456 | 0.57 | 0.496 | 0.687 | 0.871 | 0.181 | 0.555 (inactive) | 0.0868 | 0.0395 (inactive) | -0.437 (inactive) | -0.686 (inactive) | 0.254 (inactive) | 0.245 | -0.106 | 0.306 | 0.554 | 0.701
COC(=O)Cn1c(C(=O)N(C)C)cc2c1C[C@H]1CN(C(=O)c3ccccc3)[C@@](Cc3ccc(F)cc3)(C(=O)OC)[C@@H]21 | 2.12 | 1.02 | 1.25 | 0.19 | -0.258 | 0.386 | 0.354 | -0.278 | 1.3 | 0.897 (inactive) | 0.398 | -0.725 (inactive) | -0.625 (inactive) | 0.207 (inactive) | -0.106 (inactive) | 0.124 | 0.382 | 0.245 | -0.068 | -0.238
COc1cc2c(cc1O)C(C)N(Cc1ccc([N+](=O)[O-])o1)CC2 (stereo not given) | 1.63 | 1.1 | 0.243 | 0.824 | 0.542 | 0.18 | 0.275 | 0.18 | 0.918 | -0.0107 (inactive) | 0.322 | 0.143 (inactive) | -0.158 (inactive) | -0.258 (inactive) | 1.6 (inactive) | 0.97 | 0.303 | 0.682 | 0.897 | 0.0196
COCCOC(=O)N1C(=O)[C@@]2(c3cc(C#Cc4ccc(OC)cc4)ccc31)[C@H](c1ccc(O)cc1)N1[C@H](c3ccccc3)[C@H](c3ccccc3)OC(=O)[C@H]1[C@@H]2C(=O)N1CCCCCCC1 | -1.01 | 1.11 | 0.415 | 0.377 | 1.25 | 0.408 | -0.421 | 0.391 | 0.484 | -0.564 (inactive) | 0.608 | -0.86 (inactive) | -0.144 (inactive) | 0.0653 (inactive) | 0.895 (inactive) | 1.25 | 1.12 | -0.0107 | 0.913 | 0.379
COc1ccc(-c2cc3c(c(CCc4ccccc4)n2)[Si](C(C)C)(C(C)C)OC3)cn1 | 0.0933 | -0.765 | -0.192 | -0.284 | 0.323 | -0.025 | -0.585 | 0.496 | -0.289 | 1.17 (inactive) | -0.131 | -0.817 (inactive) | -0.0937 (inactive) | -0.127 (inactive) | 0.307 (inactive) | 0.294 | -0.0986 | 0.188 | -0.168 | 0.434
